From PubChem BioAssay AID1159580 (chemical genetic matrix, 2015)
Where “and” joins values, the source holds several entries; their conditions need not be identical. Identical values can stand only once. About 2,000 (36%) of roughly 5,500 compounds were called active. Not shown: some 18% with an inconclusive outcome. Cut-off read from the data, not from the text of the source: active = normalized growth mostly below about 0.91 (no sharp cut-off); inconclusive = no clear call, values can overlap the other calls; inactive = mostly above about 0.92. Some of the results follow.

Assay: chemical genetic growth profiling, strain panel (AID 1159580);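 note: tested at 20 µM; growth read once vehicle control cultures reached saturation at 30 °C; 1 = growth at the plate median or of vehicle wells; lower values mean less growth of the strain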
Conditions: S. cerevisiae deletion strains, growth OD

Measured: normalized growth

CC(=O)C1CC[C@H]2C3CC[C@H]4C[C@H](O)CC[C@]4(C)C3CC[C@]12C (some centres undefined)
inactive: locus YAL013W, strain DEP1, active compounds read low 1 | locus YAL021C, strain ccr4, active compounds read low 0.936 | locus YAL030W, strain snc1, active compounds read low 0.999 | locus YBL061C, strain skt5, active compounds read low 1.02 | locus YBR009C, strain hhf1, active compounds read low 1.02 | locus YBR021W, strain FUR4, active compounds read low 0.977 | locus YBR023C, strain chs3, active compounds read low 0.998 | locus YBR171W, strain sec66, active compounds read low 0.998 | locus YBR229C, strain ROT2, active compounds read low 0.995 | locus YBR231C, strain swc5, active compounds read low 1.01 | locus YBR279W, strain paf1, active compounds read low 0.987 | locus YCL011C, strain gbp2, active compounds read low 0.995 | locus YCL016C, strain dcc1, active compounds read low 0.964 | locus YCL029C, strain bik1, active compounds read low 0.998 | locus YCL069W, strain vba3, active compounds read low 1 | locus YCR088W, strain abp1, active compounds read low 1 | locus YDL005C, strain med2, active compounds read low 0.997 | locus YDL035C, strain GPR1, active compounds read low 0.999 | locus YDL040C, strain nat1, active compounds read low 1.01 | locus YDL074C, strain BRE1, active compounds read low 1.01 | locus YDL101C, strain DUN1, active compounds read low 0.982 | locus YDL134C, strain PPH21, active compounds read low 0.975 | locus YDL185W, strain tfp1, active compounds read low 0.989 | locus YDL192W, strain arf1, active compounds read low 1 | locus YDR001C, strain nth1, active compounds read low 1.01 | locus YDR069C, strain doa4, active compounds read low 1 | locus YDR101C, strain arx1, active compounds read low 1.01 | locus YDR159W, strain sac3, active compounds read low 1.03 | locus YDR162C, strain NBP2, active compounds read low 0.993 | locus YDR195W, strain ref2 1.02 | locus YDR297W, strain sur2, active compounds read low 1.02 | locus YDR318W, strain mcm21, active compounds read low 0.995 | locus YDR334W, strain swr1, active compounds read low 1.01 | locus YDR335W, strain msn5, active compounds read low 0.984 | locus YDR388W, active compounds read low 0.994 | locus YDR392W, strain spt3, active compounds read low 0.837 | locus YDR502C, strain sam2, active compounds read low 0.971 | locus YEL003W, strain gim4, active compounds read low 1 | locus YEL037C, strain rad23, active compounds read low 0.994 | locus YEL061C, strain CIN8 (second series), active compounds read low 1 | locus YEL061C, strain CIN8, active compounds read low 1.01 | locus YER015W, strain faa2, active compounds read low 1 | locus YER016W, strain bim1, active compounds read low 0.998 | locus YER110C, active compounds read low 0.981 | locus YER111C, strain swi4, active compounds read low 0.994 | locus YER155C, strain BEM2 (second series), active compounds read low 1.02 | locus YER155C, strain BEM2, active compounds read low 0.992 | locus YER167W, strain BCK2, active compounds read low 0.993 | locus YFR010W, strain ubp6, active compounds read low 0.999 | locus YGL078C, strain dbp3, active compounds read low 0.963 | locus YGL086W, strain mad1, active compounds read low 0.971 | locus YGL167C, strain pmr1, active compounds read low 1.01 | locus YGL173C, strain kem1, active compounds read low 0.99 | locus YGL227W, strain vid30, active compounds read low 1.01 | locus YGL240W, strain doc1, active compounds read low 1.01 | locus YGL248W, strain PDE1, active compounds read low 0.987 | locus YGL253W, strain hxk2, active compounds read low 0.983 | locus YGR078C, strain PAC10, active compounds read low 0.969 | locus YGR135W, strain pre9, active compounds read low 0.932 | locus YGR229C, strain SMI1, active compounds read low 1.05 | locus YGR252W, strain gcn5, active compounds read low 0.928 | locus YHR013C, strain ard1, active compounds read low 0.996 | locus YHR027C, strain rpn1, active compounds read low 0.999 | locus YHR030C, strain SLT2, active compounds read low 0.992 and 0.994 | locus YHR079C, strain IRE1 (second series), active compounds read low 1 | locus YHR079C, strain IRE1, active compounds read low 1 | locus YHR094C, strain hxt1, active compounds read low 0.992 | locus YHR129C, strain ARP1, active compounds read low 1 | locus YHR142W, strain chs7, active compounds read low 0.957 | locus YHR200W, strain rpn10, active compounds read low 0.984 | locus YIL066C, strain RNR3, active compounds read low 1.01 | locus YIL073C, strain SPO22, active compounds read low 0.962 | locus YIL125W, strain kgd1, active compounds read low 1 | locus YIR030C, strain dcg1, active compounds read low 0.998 | locus YJL092W, strain hpr5, active compounds read low 1 | locus YJL095W, strain BCK1 (second series), active compounds read low 1.01 | locus YJL095W, strain BCK1, active compounds read low 0.936 and 0.99 | locus YJL115W, strain asf1, active compounds read low 1 | locus YJL129C, strain trk1, active compounds read low 1.01 | locus YJL134W, strain LCB3, active compounds read low 1 | locus YJL154C, strain vps35, active compounds read low 1.01 | locus YJL164C, strain tpk1, active compounds read low 0.999 | locus YJL166W, strain qcr8, active compounds read low 1.01 | locus YJL168C, strain set2, active compounds read low 1 | locus YJL187C, strain SWE1 (second series), active compounds read low 0.962 | locus YJL187C, strain SWE1, active compounds read low 1.01 | locus YJR043C, strain POL32, active compounds read low 1.05 | locus YJR066W, strain TOR1, active compounds read low 0.924 | locus YKL009W, strain mrt4, active compounds read low 0.978 | locus YKL068W, active compounds read low 0.993 | locus YKL085W, strain MDH1 (second series), active compounds read low 1.01 | locus YKL085W, strain MDH1, active compounds read low 1.01 | locus YKL160W, strain elf1, active compounds read low 0.976 | locus YKL190W, strain CNB1, active compounds read low 1.01 | locus YKR001C, strain vps1, active compounds read low 1.02 | locus YKR026C, strain gcn3, active compounds read low 1 | locus YKR091W, strain srl3, active compounds read low 1.01 | locus YLL001W, strain dnm1, active compounds read low 1 | locus YLL026W, active compounds read low 1.02 | locus YLL041C, strain sdh2, active compounds read low 0.997 | locus YLR027C, strain aat2, active compounds read low 0.983 | locus YLR039C, strain RIC1, active compounds read low 0.797 | locus YLR058C, strain SHM2, active compounds read low 0.991 | locus YLR102C, strain apc9, active compounds read low 1 | locus YLR113W, strain HOG1, active compounds read low 1.01 | locus YLR221C, strain rsa3, active compounds read low 1.03 | locus YLR258W, strain gsy2, active compounds read low 0.964 | locus YLR268W, strain sec22, active compounds read low 0.977 | locus YLR320W, strain mms22, active compounds read low 0.98 | locus YLR330W, strain CHS5, active compounds read low 1 | locus YLR342W, strain FKS1 (second series), active compounds read low 0.997 | locus YLR342W, strain FKS1, active compounds read low 1.01 | locus YLR357W, strain rsc2, active compounds read low 0.994 | locus YLR370C, strain arc18, active compounds read low 0.999 | locus YLR371W, strain rom2, active compounds read low 1 | locus YLR384C, strain iki3, active compounds read low 0.977 | locus YLR418C, strain cdc73, active compounds read low 0.993 | locus YML016C, strain PPZ1, active compounds read low 0.994 | locus YML032C, strain rad52, active compounds read low 0.969 | locus YML120C, strain ndi1, active compounds read low 1.02 | locus YML124C, strain tub3, active compounds read low 0.996 | locus YMR058W, strain fet3, active compounds read low 1.01 | locus YMR078C, strain ctf18, active compounds read low 0.988 | locus YMR125W, strain sto1, active compounds read low 0.998 | locus YMR129W, active compounds read low 1 | locus YMR205C, strain PFK2, active compounds read low 1 | locus YMR223W, strain ubp8, active compounds read low 0.977 | locus YMR231W, strain pep5, active compounds read low 1.01 | locus YMR307W, strain GAS1, active compounds read low 1.11 | locus YNL067W, strain RPL9B, active compounds read low 0.967 | locus YNL071W, strain lat1, active compounds read low 0.995 | locus YNL128W, strain TEP1, active compounds read low 0.993 | locus YNL153C, strain GIM3, active compounds read low 0.985 | locus YNL183C, strain NPR1, active compounds read low 0.959 | locus YNL209W, strain ssb2, active compounds read low 0.987 | locus YNL233W, strain BNI4, active compounds read low 0.992 | locus YNL248C, strain rpa49, active compounds read low 0.939 | locus YNL250W, strain rad50, active compounds read low 0.946 | locus YNL271C, strain bni1, active compounds read low 0.986 | locus YNL298W, strain CLA4, active compounds read low 0.993 | locus YNL307C, strain MCK1, active compounds read low 1.01 | locus YNL322C, strain KRE1 (second series), active compounds read low 1.01 | locus YNR049C, strain mso1, active compounds read low 1.01 | locus YNR052C, strain pop2, active compounds read low 0.943 | locus YOL012C, strain htz1 0.983 | locus YOL147C, strain pex11, active compounds read low 0.994 | locus YOR001W, strain rrp6, active compounds read low 0.994 | locus YOR061W, strain CKA2, active compounds read low 1.01 | locus YOR069W, strain VPS5, active compounds read low 0.988 | locus YOR070C, strain gyp1, active compounds read low 0.991 | locus YOR080W, strain dia2, active compounds read low 1.01 | locus YOR083W, strain WHI5, active compounds read low 0.984 | locus YOR106W, strain vam3, active compounds read low 0.995 | locus YOR136W, strain idh2, active compounds read low 0.992 | locus YOR144C, strain elg1, active compounds read low 0.998 | locus YOR184W, strain ser1, active compounds read low 0.981 | locus YOR231W, strain MKK1, active compounds read low 0.996 | locus YOR265W, strain rbl2, active compounds read low 0.993 | locus YOR270C, strain vph1, active compounds read low 0.949 | locus YOR290C, strain snf2, active compounds read low 0.951 | locus YOR316C, strain cot1, active compounds read low 1 | locus YPL051W, strain arl3, active compounds read low 0.986 | locus YPL078C, strain atp4, active compounds read low 0.976 | locus YPL106C, strain sse1, active compounds read low 1.04 | locus YPL240C, strain hsp82, active compounds read low 1.02 | locus YPL256C, strain CLN2, active compounds read low 1.01 | locus YPR119W, strain clb2, active compounds read low 0.997 | locus YPR141C, strain kar3, active compounds read low 0.99 | locus YPR163C, strain tif3, active compounds read low 0.99 | locus YPR167C, strain met16, active compounds read low 0.995 | strain wtn01, active compounds read low 0.987
active: locus YAL026C, strain drs2, active compounds read low 0.849 | locus YDR137W, strain rgp1, active compounds read low 0.763 | locus YLR262C, strain YPT6 (second series), active compounds read low 0.778
